We go through 54 compounds from PubChem BioAssay AID593 (National Center for Advancing Translational Sciences (NCATS), 2007).

In all, about 59,000 compounds went through this assay and about 540 (0.92%) were called active. Another 33% or so got no clear call; they are omitted. Cut-off read from the data, not from the text of the source: active = max fluorescein-equivalent concentration above about 10 nM; inconclusive = between about 1.1 nM and that limit; inactive = weaker than that. What follows is part of a selection rich in actives, with near analogues and random picks from the rest.

This assay can be described thus: qHTS Assay for Spectroscopic Profiling in Fluorescein Spectral Region. The following applies: Compound autofluorescence, 480/540 nm; max fluorescein-equivalent concentration: active compounds read high; outcome: fluorescein-equivalent. The text has this: NIH Molecular Libraries Screening Centers Network [MLSCN]
NIH Chemical Genomics Center [NCGC]
Occasionally, the artifactual effect may originate from the compound's own spectral or other biophysical properties which generally tend to track its assay concentration. Pre-screening/profiling the library with respect to the compounds' spectral properties should help one exclude false positives early on. While the most informative fluorescent profiling data set is obtained by performing a full excitation and emission scan of each well by using a monochromator-based plate reader, such an approach is practical only on a very limited scale as scanning each well requires long time. An alternative approach, applied here, is to perform plate reader scans using selected excitation and emission wavelength pairs to generate a multidimensional relational database that correlates compound concentration and the respective relative fluorescence intensity at a given wavelength set. A standard curve of fluorescein present on each plate as six-point concentration series, was used to compute a normalized fluorescence response, termed dye-equivalent concentration, for each compound at each concentration.
NCGC Assay Protocol Summary:
100 mM Tris buffer, pH 8.0
The wells in columns 1 through 4 of a Kalypsys polypropylene 1536-well compound plate were filled with standard solutions of fluorophore corresponding to the spectral region of interest. Solutions of Fluorescein were placed in the following wells: Q1, R1: 3 mM, Q2, R2: 300 uM, Q3, R3: 30 uM, Q4, R4: zero (DMSO), S1, T1: 3 uM, S2, T2: 900 nM, S3, T3: 300 nM, S4, T4: zero (DMSO).
Six uL of buffer were dispensed to 1536-well Greiner black plates. Compounds and dye standards (23 nL) were transferred via Kalypsys PinTool. The plates were incubated for 15 min at room temperature, and then read on ViewLux (Perkin-Elmer) High-throughput CCD imager using 480 nm and 540 nm excitation and emission filter set.
Keywords: NIH Roadmap, MLSCN, MLI, MLSMR, qHTS, NCGC, Fluorescein, Fluorescent Profiling.
Turning to `Cc1ccc(C(c2nnnn2CS(=O)(=O)c2ccc(C)cc2)N2CCC(C(N)=O)CC2)cc1` (centres undefined), the max fluorescein-equivalent concentration entry is “inactive”.

For `C=CCn1c(COc2ccccc2C)nnc1SCC(=O)O`, the max fluorescein-equivalent concentration entry is “inactive”.

As for `COc1ccccc1Cc1nc(-c2ccc(C)cc2)no1`, the max fluorescein-equivalent concentration result is “inactive”.

With `COc1ccc(-c2ccc(-c3noc(-c4ccncc4)n3)c(OC)n2)cc1`, the max fluorescein-equivalent concentration result is “inactive”.

Take `COc1cccc(Cn2c(=O)c(-c3cc(F)cc(F)c3)nc3cnc(OC)nc32)c1`: the max fluorescein-equivalent concentration result is “inactive”.

For the compound `Cc1cc(C(F)(F)F)nn1CC(=O)N1CCCC1`, the max fluorescein-equivalent concentration result was “inactive”.

With `Cc1cc2c(cc1C)NC1=C(N2)O[C@H](c2c[nH]c3ccc(COc4ccccc4)cc23)C1=O`, the max fluorescein-equivalent concentration result was “inactive”.

`CC(C)NC(=O)N1CC[C@@]2(CCCN(C(=O)c3ccco3)C2)C1`: the max fluorescein-equivalent concentration result is “inactive”.

In the case of `COC(=O)N1CCC[C@@]2(CCN(C(=O)NC(C)C)C2)C1`, the max fluorescein-equivalent concentration result was “inactive”.

In the case of `CC(C)CNC(=O)C1CCCN(S(=O)(=O)c2ccc(-n3cnnn3)cc2)C1` (centres undefined), the max fluorescein-equivalent concentration result was “inactive”.

In the case of `Cc1cc(C)cc(NC(=O)C2CCN(c3nc(C)cc(C)n3)CC2)c1`, the max fluorescein-equivalent concentration result was “inactive”.

For `COC(=O)c1ccc(NC(=O)CSc2nnc(-c3ccncc3)n2C)cc1`, the max fluorescein-equivalent concentration result is “inactive”.

For `COc1ccc(C(=O)N2CCC[C@@]3(CCN(C(=O)NC(C)C)C3)C2)cc1`, the max fluorescein-equivalent concentration entry was “inactive”.

With `Clc1ccc(C=Nc2ccc3c(c2)Cc2ccccc2-3)c(Cl)c1`, the max fluorescein-equivalent concentration result was “inactive”.

With `Cc1cc(NC(=O)Nc2ccccc2)n(-c2ccccc2)n1`, the max fluorescein-equivalent concentration entry is “inactive”.

As for `CCN(CC)S(=O)(=O)c1cccc(C(=O)Nc2cc(C)nn2-c2nc(C)cc(C)n2)c1`, the max fluorescein-equivalent concentration result is “inactive”.

In the case of `CCOC(=O)CSc1nc2sc3c(c2c(=O)[nH]1)CC(C)(C)OC3`, the max fluorescein-equivalent concentration result is “inactive”.

In the case of `CC(C)CSC[C@@H]1O[C@H](n2cnc3c(N)nccc32)[C@H](O)[C@@H]1O`, the max fluorescein-equivalent concentration entry is “inactive”.

On to `NC(=O)C1CCN(C(=O)c2ccc(C(F)(F)F)cc2)CC1`, for which the max fluorescein-equivalent concentration result is “inactive”.

On to `CC(=NC1CCN(Cc2ccccc2)CC1)c1c(O)[nH]c(=O)[nH]c1=O`, for which the max fluorescein-equivalent concentration entry was “inactive”.

For `CN1CCN(C(=O)c2ccc(NS(=O)(=O)c3ccccc3)cc2)CC1`, the max fluorescein-equivalent concentration result was “inactive”.

In the case of `COc1cccc(-c2nc(Nc3ccncc3)c3ccccc3n2)c1`, the max fluorescein-equivalent concentration result is “inactive”.

For the compound `CC1(C)C(=O)C2(CCCCC2)C(=O)OC1c1cccs1` (centres undefined), the max fluorescein-equivalent concentration entry is “inactive”.

Consider `CCN(CC)C(=O)C1CCC(C)(C(=O)O)C1(C)C` (centres undefined), for which the max fluorescein-equivalent concentration result is “inactive”.

As for `CN(c1ccccc1)c1ccc(/C=c2\s/c(=C(/C#N)C(=O)C(C)(C)C)n(Cc3ccco3)c2=O)cc1`, the max fluorescein-equivalent concentration was 34 nM (active).

As to `Oc1ccc2ccccc2c1C=NCc1c(O)ccc2ccccc12`, the max fluorescein-equivalent concentration entry is “inactive”.

As to `COc1ccc(C(=O)N/N=C2/C(=O)c3c(C)cc(C)cc3CC2(C)C)cc1`, the max fluorescein-equivalent concentration entry is “inactive”.

For the compound `CCOCCCNS(=O)(=O)Cc1ccccc1`, the max fluorescein-equivalent concentration entry was “inactive”.

Take `C=CCn1c(C)cc(C(=O)CN2C(=O)c3ccccc3C2=O)c1C`: the max fluorescein-equivalent concentration result is “inactive”.

As for `O=C(Nc1ccccc1F)C1C2C=CC3(O2)C1C(=O)N(c1cccnc1)C3C(=O)NC1CCCCC1` (centres undefined), the max fluorescein-equivalent concentration result was “inactive”.

As to `CC(Sc1nncs1)C(=O)NCc1ccc2c(c1)OCO2` (centres undefined), the max fluorescein-equivalent concentration result is “inactive”.

As for `Cc1ccc(C(=O)NCC(=O)O)cc1S(=O)(=O)N1CCCCC1`, the max fluorescein-equivalent concentration entry was “inactive”.

In the case of `COc1ccc(C(=O)N(Cc2ccc(N(C)C)cc2)C2CCS(=O)(=O)C2)cc1` (centres undefined), the max fluorescein-equivalent concentration entry is “inactive”.

For `CC(=O)c1cc(C#N)c(SCC(=O)C(C)(C)C)nc1C`, the max fluorescein-equivalent concentration entry is “inactive”.

Regarding `COc1cccc(C(=O)c2cc3ccc(O)cc3oc2=O)c1`, the max fluorescein-equivalent concentration result is “inactive”.

On to `CCN(CC(=O)NCc1cccs1)c1nnnn1-c1ccccc1`, for which the max fluorescein-equivalent concentration result was “inactive”.

Take `C[C@H]1O[C@@H](CC(=O)O)Cc2c1c(O)c1c(O)cc(-c3cc(=O)c4c(=O)c5c(c(=O)c=4c3=O)C[C@H](CC(=O)O)O[C@@H]5C)c(O)c1c2O`: the max fluorescein-equivalent concentration entry was “inactive”.

Turning to `COC(=O)C(C)N(C#N)c1nc(C)nc(C)n1` (centres undefined), the max fluorescein-equivalent concentration entry is “inactive”.

`O=S(=O)(O)c1ccc(O)c2ncccc12.O=S(=O)(O)c1ccc(O)c2ncccc12.[Zn]`: the max fluorescein-equivalent concentration entry was “inactive”.

For `Cn1c(SCC(=O)c2cccs2)nnc1-c1ccco1`, the max fluorescein-equivalent concentration entry is “inactive”.

As to `CCc1ccc2oc(-c3ccc(N)cc3)nc2c1`, the max fluorescein-equivalent concentration result was “inactive”.

For the compound `CCn1c(COc2cccc(OC)c2)nnc1SCC(=O)N1CCOCC1`, the max fluorescein-equivalent concentration entry is “inactive”.

For the compound `CN1C(=O)C[C@H](c2ccccc2)C1=O`, the max fluorescein-equivalent concentration entry was “inactive”.

For `CCCn1c(SCC(=O)c2ccc3c(c2)OCCO3)nnc1C(C)C`, the max fluorescein-equivalent concentration entry is “inactive”.

For `CCOC(=O)C1(Cc2ccc(O)cc2)NC(c2ccccc2F)C2C(=O)N(C)C(=O)C21` (centres undefined), the max fluorescein-equivalent concentration entry was “inactive”.

On to `COCCn1c(=O)c(C)nc2cnc(N(C)C)nc21`, for which the max fluorescein-equivalent concentration result is “inactive”.

On to `CCCCCCn1c(CN2CCCC(C)C2)nc2c1c(=O)n(C)c(=O)n2C` (centres undefined), for which the max fluorescein-equivalent concentration entry was “inactive”.

Take `COCCCn1c2nc3ccccc3nc2c2c(=O)n(Cc3ccc(Cl)cc3)c(C)nc21`: the max fluorescein-equivalent concentration entry is “inactive”.

As to `CCOc1ccccc1Nc1nnc(SCC(=O)Nc2cc(C)on2)s1`, the max fluorescein-equivalent concentration entry was “inactive”.

For `CCOC(=O)c1cc2ccccc2nc1C`, the max fluorescein-equivalent concentration result was “inactive”.

`CCc1cccc(C)c1NC(=O)CSc1nnc(-c2ccco2)n1N`: the max fluorescein-equivalent concentration entry is “inactive”.

On to `CCCn1c(SCC(=O)Nc2cccc(C(=O)OCC)c2)nnc1-c1ccoc1C`, for which the max fluorescein-equivalent concentration result is “inactive”.

For `CCn1c(COc2ccc(OC)cc2)nnc1SCC(=O)Nc1cc(OC)ccc1OC`, the max fluorescein-equivalent concentration entry is “inactive”.

On to `CC(Sc1nc2ccccc2c(=O)n1Cc1ccco1)C(=O)c1ccccc1` (centres undefined), for which the max fluorescein-equivalent concentration entry is “inactive”.
